Data reported in the supplement of paper PMC12067093, “Discovery and optimisation of a covalent ligand for TRIM25 and its application to targeted protein ubiquitination” (Chemical Science, 2025).
Of roughly 21,000 targets only a part is listed; those with the largest changes were picked by preference.

Each target was assayed with Cc1cc(ccc1-c1ccccc1)C(=O)N1CCCN(CC1)C(=O)CCl [compound 10] (assay: probe-labelled cysteine peptide fold change vs DMSO (competition) (log2 fold change); higher = less target engagement (more negative = stronger competition)). Conditions: 10 µM; THP-1; incubation time: 4 h.
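Further: competitive profiling in live THP-1 cells: cysteine peptides tagged with an iodoacetamide desthiobiotin (IA-DTB) probe, intensity after compound treatment relative to DMSO-treated cells.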

Chain of UniProt P60981 (P60981 whole entry, looked up): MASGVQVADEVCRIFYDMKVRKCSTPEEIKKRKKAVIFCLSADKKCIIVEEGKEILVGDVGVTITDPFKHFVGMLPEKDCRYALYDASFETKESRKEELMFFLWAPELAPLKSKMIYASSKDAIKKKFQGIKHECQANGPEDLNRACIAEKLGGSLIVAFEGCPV
Chain of UniProt Q9BYI3 (Q9BYI3 whole entry, looked up): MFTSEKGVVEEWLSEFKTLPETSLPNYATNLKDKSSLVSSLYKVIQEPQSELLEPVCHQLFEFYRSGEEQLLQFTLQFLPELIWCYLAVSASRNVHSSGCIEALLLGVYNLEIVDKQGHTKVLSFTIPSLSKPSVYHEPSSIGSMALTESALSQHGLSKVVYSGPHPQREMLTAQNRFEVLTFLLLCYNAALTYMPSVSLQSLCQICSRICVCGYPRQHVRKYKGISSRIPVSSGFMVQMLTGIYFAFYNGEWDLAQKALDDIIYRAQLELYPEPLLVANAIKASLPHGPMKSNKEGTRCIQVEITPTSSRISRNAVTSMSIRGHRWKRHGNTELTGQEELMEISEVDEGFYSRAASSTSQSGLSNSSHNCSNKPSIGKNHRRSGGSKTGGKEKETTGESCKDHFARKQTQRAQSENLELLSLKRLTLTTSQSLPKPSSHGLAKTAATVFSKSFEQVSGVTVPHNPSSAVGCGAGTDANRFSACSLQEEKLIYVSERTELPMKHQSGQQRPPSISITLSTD
Chain of UniProt P42566 (P42566 whole entry, looked up): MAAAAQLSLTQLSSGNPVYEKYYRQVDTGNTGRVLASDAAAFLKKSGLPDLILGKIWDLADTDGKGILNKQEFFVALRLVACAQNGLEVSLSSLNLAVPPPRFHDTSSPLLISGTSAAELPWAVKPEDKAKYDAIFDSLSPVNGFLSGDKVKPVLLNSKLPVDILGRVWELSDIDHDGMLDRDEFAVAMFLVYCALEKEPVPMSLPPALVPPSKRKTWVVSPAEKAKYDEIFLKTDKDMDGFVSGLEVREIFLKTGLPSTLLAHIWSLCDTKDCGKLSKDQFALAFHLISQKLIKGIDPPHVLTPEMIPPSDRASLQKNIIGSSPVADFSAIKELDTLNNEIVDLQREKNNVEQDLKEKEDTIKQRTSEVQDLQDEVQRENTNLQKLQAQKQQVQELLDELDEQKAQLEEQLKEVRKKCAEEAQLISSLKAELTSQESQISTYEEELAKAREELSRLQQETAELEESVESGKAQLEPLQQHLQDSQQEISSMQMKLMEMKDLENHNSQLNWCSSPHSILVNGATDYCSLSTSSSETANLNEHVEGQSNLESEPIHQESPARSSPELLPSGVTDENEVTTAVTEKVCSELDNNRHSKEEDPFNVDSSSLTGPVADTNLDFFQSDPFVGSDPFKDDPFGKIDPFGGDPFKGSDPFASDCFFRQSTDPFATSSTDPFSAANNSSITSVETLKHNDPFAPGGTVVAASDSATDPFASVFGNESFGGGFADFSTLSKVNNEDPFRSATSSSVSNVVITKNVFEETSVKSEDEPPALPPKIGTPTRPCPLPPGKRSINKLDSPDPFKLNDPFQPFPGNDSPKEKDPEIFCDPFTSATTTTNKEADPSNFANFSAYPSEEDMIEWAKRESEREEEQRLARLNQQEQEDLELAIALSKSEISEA
Chain of UniProt O94868 (O94868 whole entry, looked up): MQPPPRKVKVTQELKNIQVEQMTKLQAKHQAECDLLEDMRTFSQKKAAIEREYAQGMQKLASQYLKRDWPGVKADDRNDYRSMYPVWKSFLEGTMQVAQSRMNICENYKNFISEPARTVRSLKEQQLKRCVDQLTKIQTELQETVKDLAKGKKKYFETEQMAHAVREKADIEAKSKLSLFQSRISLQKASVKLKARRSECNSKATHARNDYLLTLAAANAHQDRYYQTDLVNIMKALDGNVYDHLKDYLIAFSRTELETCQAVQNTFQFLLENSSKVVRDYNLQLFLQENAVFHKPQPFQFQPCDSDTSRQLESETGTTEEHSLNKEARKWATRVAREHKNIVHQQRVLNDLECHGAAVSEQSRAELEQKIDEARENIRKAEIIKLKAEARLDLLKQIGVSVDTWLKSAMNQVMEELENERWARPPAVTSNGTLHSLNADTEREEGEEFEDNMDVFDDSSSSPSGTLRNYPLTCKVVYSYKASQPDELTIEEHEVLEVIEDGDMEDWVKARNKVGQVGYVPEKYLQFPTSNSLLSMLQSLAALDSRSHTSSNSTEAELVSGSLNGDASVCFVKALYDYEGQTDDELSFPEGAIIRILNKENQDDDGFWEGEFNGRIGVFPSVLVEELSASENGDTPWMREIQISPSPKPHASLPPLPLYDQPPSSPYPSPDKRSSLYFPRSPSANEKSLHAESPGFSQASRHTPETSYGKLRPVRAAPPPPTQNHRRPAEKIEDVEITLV
Chain of UniProt Q13868 (Q13868 whole entry, looked up): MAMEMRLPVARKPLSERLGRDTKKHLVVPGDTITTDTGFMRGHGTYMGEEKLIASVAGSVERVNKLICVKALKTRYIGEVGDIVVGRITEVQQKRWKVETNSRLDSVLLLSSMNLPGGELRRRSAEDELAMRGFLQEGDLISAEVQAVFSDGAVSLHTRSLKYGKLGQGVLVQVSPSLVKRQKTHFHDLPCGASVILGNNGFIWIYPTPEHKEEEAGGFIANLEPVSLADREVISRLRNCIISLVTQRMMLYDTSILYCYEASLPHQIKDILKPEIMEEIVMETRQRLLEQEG
Chain of UniProt Q96E09 (Q96E09 whole entry): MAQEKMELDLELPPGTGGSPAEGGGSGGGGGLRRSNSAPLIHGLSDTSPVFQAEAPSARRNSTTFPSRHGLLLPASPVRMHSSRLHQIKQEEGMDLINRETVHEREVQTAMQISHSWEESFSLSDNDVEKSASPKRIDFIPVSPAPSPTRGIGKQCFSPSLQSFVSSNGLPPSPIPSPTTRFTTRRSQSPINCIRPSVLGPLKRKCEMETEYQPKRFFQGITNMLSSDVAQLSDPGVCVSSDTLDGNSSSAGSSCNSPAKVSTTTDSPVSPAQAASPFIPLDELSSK
Chain of UniProt Q8NEZ5 (Q8NEZ5 whole entry, looked up): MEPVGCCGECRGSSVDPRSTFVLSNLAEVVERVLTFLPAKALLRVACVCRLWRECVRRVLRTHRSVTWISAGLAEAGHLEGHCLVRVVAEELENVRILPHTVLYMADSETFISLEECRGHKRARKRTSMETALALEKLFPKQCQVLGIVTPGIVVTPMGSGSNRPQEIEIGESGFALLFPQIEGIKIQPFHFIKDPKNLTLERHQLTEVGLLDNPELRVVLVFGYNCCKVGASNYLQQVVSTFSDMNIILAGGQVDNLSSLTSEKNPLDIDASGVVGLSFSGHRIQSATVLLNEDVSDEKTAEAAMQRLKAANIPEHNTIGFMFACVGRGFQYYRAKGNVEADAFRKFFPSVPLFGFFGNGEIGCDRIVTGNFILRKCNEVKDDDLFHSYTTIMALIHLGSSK
Chain of UniProt Q9NVI1 (Q9NVI1 whole entry, looked up): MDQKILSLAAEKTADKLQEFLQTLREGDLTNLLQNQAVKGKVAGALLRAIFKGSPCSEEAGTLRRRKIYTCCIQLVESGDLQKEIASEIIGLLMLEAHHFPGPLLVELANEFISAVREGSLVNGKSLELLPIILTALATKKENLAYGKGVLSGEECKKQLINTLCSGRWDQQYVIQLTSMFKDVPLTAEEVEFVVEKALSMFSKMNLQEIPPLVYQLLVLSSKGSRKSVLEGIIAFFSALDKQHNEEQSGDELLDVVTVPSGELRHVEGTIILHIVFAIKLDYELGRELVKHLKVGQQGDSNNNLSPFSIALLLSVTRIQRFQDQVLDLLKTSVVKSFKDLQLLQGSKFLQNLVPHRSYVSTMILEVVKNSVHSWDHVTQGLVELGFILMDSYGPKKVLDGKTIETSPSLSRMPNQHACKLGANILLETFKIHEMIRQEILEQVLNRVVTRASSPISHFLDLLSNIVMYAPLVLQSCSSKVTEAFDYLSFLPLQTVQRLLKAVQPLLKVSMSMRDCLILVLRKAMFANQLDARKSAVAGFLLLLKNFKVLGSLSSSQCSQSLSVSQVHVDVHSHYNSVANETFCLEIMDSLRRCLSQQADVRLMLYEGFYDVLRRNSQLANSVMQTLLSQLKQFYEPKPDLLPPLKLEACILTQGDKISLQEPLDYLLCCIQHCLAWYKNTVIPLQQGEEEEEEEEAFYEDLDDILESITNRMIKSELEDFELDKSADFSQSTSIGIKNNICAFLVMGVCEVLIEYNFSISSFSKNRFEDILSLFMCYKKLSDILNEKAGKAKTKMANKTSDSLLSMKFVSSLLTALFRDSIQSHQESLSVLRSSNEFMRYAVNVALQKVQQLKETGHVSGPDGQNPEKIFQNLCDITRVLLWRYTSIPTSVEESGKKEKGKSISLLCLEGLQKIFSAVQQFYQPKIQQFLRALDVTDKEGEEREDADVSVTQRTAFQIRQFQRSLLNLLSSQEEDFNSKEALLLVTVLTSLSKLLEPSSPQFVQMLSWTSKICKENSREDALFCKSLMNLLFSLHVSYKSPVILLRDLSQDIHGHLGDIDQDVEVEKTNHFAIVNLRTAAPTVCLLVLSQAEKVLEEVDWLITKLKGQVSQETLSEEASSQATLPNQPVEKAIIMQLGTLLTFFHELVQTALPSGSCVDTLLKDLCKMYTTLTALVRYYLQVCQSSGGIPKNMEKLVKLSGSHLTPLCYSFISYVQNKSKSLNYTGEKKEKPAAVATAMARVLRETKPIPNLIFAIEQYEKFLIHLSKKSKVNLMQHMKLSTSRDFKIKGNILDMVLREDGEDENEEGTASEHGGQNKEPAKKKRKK
Chain of UniProt P33316 (P33316 whole entry, looked up): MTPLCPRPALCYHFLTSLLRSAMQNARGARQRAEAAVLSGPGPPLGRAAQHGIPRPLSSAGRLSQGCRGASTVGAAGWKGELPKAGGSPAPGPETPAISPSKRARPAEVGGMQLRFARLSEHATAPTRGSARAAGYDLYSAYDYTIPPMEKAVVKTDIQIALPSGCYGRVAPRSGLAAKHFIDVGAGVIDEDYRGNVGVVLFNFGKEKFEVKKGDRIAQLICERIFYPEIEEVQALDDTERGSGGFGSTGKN

Target	probe-labelled cysteine peptide fold change
ELP1_O95163_23_DIQGPGNPQCFSLR (UniProt O95163)	0.145
EXOSC1_Q9Y3B2_73_ETESQLLPDVGAIVTCK (UniProt Q9Y3B2)	-0.0568
DPH7_Q9BTV6_33_HLLACGTYQLR (UniProt Q9BTV6)	0.0319
EXOSC1_Q9Y3B2_40_HGYIFSSLAGCLMK (UniProt Q9Y3B2)	0.118
ELOVL5_Q9NYP7_61_NKQPFSCR (UniProt Q9NYP7)	-0.567
EXOSC6_Q5RKV6_117_RAPPGGCEERELALALQEALEPAVR (UniProt Q5RKV6)	-0.569
FANCG_O15287_417_AQDALTLCEELLSR (UniProt O15287)	0.0123
EEF1A1P5_Q5VTE0_363+370_GNVAGDSKNDPPMEAAGFTAQVIILNHPGQISAGYAPVLDCHMAHIACK (UniProt Q5VTE0)	-0.198
DYNC1I2_Q13409_331_TTPEYVFHCQSAVMSATFAK (UniProt Q13409)	0.091
ERCC3_P19447_342_SGVIVLPCGAGK (UniProt P19447)	-0.235
EZH2_Q15910_260_ELTEQQLPGALPPECTPNIDGPNAK (UniProt Q15910)	-0.164
EXOSC10_Q01780_555_IAEELPKEPQGIIACCNPVPPLVR (UniProt Q01780)	-0.144
FAM126A_Q9BYI3_401_ETTGESCK (UniProt Q9BYI3)	-0.493
ETHE1_O95571_170_TDFQQGCAK (UniProt O95571)	-0.118
EHMT1_Q9H9B1_1111_LLPEFNMAEPPLIFECNHACSCWR (UniProt Q9H9B1)	0.0188
ENG_P17813_549_TGTLSCTVALRPK (UniProt P17813)	-0.142
EFTUD2_Q15029_144+148_TCFVDCLIEQTHPEIR (UniProt Q15029)	-0.176
FBXO30_Q8TB52_90_VAEHLEMCPASVVCCTMEWNR (UniProt Q8TB52)	-0.103

Target	probe-labelled cysteine peptide fold change
FAM122A_Q96E09_193_SQSPINCIRPSVLGPLK (UniProt Q96E09)	-0.132
EDC4_Q6P2E9_976_LCTQLEGLQSTVTGHVER (UniProt Q6P2E9)	-0.0211
DYNC1H1_Q14204_2712_IQFVGACNPPTDPGRKPLSHR (UniProt Q14204)	-0.0552
FANCI_Q9NVI1_650_LEACILTQGDK (UniProt Q9NVI1)	-0.0611
EPS15_P42566_782_IGTPTRPCPLPPGKR (UniProt P42566)	-0.367
FBXO22_Q8NEZ5_7_MEPVGCCGECR (UniProt Q8NEZ5)	-0.235
DUT_P33316-2_3_PCSEETPAISPSK (UniProt P33316)	-0.335
EEF1A1_P68104_234_DGNASGTTLLEALDCILPPTRPTDKPLRLPLQDVYK (UniProt P68104)	-0.124
ELP4_Q96EB1_361_LNNLICDESDVK (UniProt Q96EB1)	-0.0288
FCHSD2_O94868_200_SECNSK (UniProt O94868)	-0.126
EIF3CL_B5ME19_572_TCAILCHIYHHALHSR<|>EIF3C_Q99613_571_TCAILCHIYHHALHSR (UniProt Q99613+B5ME19)	0.0697
DSTN_P60981_163_LGGSLIVAFEGCPV (UniProt P60981)	-0.192
EXOSC6_Q5RKV6_248_LGLEGCQR (UniProt Q5RKV6)	-0.00681
EXOSC2_Q13868_259_MMLYDTSILYCYEASLPHQIK (UniProt Q13868)	0.341
FDX1_P10109_152+155_LGCQICLTK (UniProt P10109)	-0.319
FAM208A_Q9UK61_149_ACLVHNELLEK (UniProt Q9UK61)	-0.2
EEF1B2_P24534_191_LQIQCVVEDDK<|>EEF1D_P29692_247_LQIQCVVEDDK (UniProt P29692+P24534)	0.179
FAM98C_Q17RN3_340_REDGGPQCWGR (UniProt Q17RN3)	-0.342
